Here are results for 32 compounds from PubChem BioAssay (NCATS).

Records with an inconclusive call do not appear. Values without a mark were called inactive. The source made the active and inactive calls. The call rests on the fitted dose curve.
On the % scale 0 is the no-effect control and ±100 the full control effect; potency means the concentration at half of the fitted maximal effect.

This assay in a line: Validation screen for inhibitors of Lassa infection (AID 463096). Conditions: Lassa virus infection, cell-based; series mostly up to 46.1 µM; activity change, negative = inhibition: at the top concentration.
With `Nc1nnc(-c2cccc(Cl)c2Cl)c(N)n1`, the “activity change, negative = inhibition” value was 26.3%.

With `COCCCC/C(=N\OCCN)c1ccc(C(F)(F)F)cc1`, the “activity change, negative = inhibition” value was -35.4%.

Turning to `CN1CCN(C2=Nc3ccccc3Oc3ccc(Cl)cc32)CC1`, the “activity change, negative = inhibition” value was -16.5%.

`O=C(CCCN1CCC(O)(c2ccc(Cl)cc2)CC1)c1ccc(F)cc1`: the “activity change, negative = inhibition” value was -43%.

As to `CC(COc1ccccc1)N(CCCl)Cc1ccccc1` (configuration not stated), the “activity change, negative = inhibition” value is 1.94%.

For the compound `CC(=O)CCCCn1c(=O)c2c(ncn2C)n(C)c1=O`, the “activity change, negative = inhibition” value is 3.07%.

Turning to `Nc1nc2c(ncn2COC(CO)CO)c(=O)[nH]1`, the “activity change, negative = inhibition” value is 3.28%.

As for `COc1cc2c(c(OC)c1OC)-c1ccc(OC)c(=O)cc1[C@@H](NC(C)=O)CC2`, the “activity change, negative = inhibition” value is -25.6%.

Take `NC(=O)NO`: the “activity change, negative = inhibition” value is -12.9%.

For `CC(C)[N+](C)(CCOC(=O)C1c2ccccc2Oc2ccccc21)C(C)C`, the “activity change, negative = inhibition” value is -3.02%.

For `O=C(c1ccccc1)c1ccc2n1CCC2C(=O)O` (configuration not stated), the “activity change, negative = inhibition” value is 4.5%.

Regarding `Cn1cnc([N+](=O)[O-])c1Sc1ncnc2nc[nH]c12`, the “activity change, negative = inhibition” value was -30.1%.

`CC(CN1c2ccccc2Sc2ccccc21)N(C)C` (configuration not stated): the “activity change, negative = inhibition” value was -47%.

As to `Cc1cccc(C)c1OCC(C)N` (configuration not stated), the “activity change, negative = inhibition” value is 30.4%.

In the case of `CCN(CC)C(=S)SSC(=S)N(CC)CC`, the Potency is 10 µM (active).

Take `Cc1ccccc1N1C(=O)c2cc(S(N)(=O)=O)c(Cl)cc2NC1C` (configuration not stated): the “activity change, negative = inhibition” value is 23.9%.

As for `CC1=C(/C=C/C(C)=C/C=C/C(C)=C/C(=O)Nc2ccc(O)cc2)C(C)(C)CCC1`, the “activity change, negative = inhibition” value is -44%.

In the case of `O=c1[nH]cc(F)c(=O)[nH]1`, the “activity change, negative = inhibition” value was -12.1%.

`COC(=O)[C@H]1[C@H]2C[C@@H]3c4[nH]c5cc(OC)ccc5c4CCN3C[C@H]2C[C@@H](OC(=O)c2cc(OC)c(OC)c(OC)c2)[C@@H]1OC`: the Potency is 7.94 µM (active).

For `CCC1(c2ccccc2)C(=O)NCNC1=O`, the “activity change, negative = inhibition” value was 36.3%.

For `Cc1cn([C@H]2C=C[C@@H](CO)O2)c(=O)[nH]c1=O`, the “activity change, negative = inhibition” value was 20.2%.

As for `NC[C@H](O)c1ccc(O)c(O)c1`, the “activity change, negative = inhibition” value was 37.9%.

As to `COc1ccccc1OCC(O)CN1CCN(CC(=O)Nc2c(C)cccc2C)CC1` (configuration not stated), the “activity change, negative = inhibition” value was -0.707%.

Regarding `Cc1ccccc1C(OCCN(C)C)c1ccccc1` (configuration not stated), the “activity change, negative = inhibition” value is -38.7%.

As to `O=c1n(CCCN2CCN(c3cccc(Cl)c3)CC2)nc2ccccn12`, the “activity change, negative = inhibition” value was 1.15%.

In the case of `CC[N+](C)(C)c1cccc(O)c1`, the “activity change, negative = inhibition” value was -14.6%.

For `N=c1nc(N2CCCCC2)cc(N)n1O`, the “activity change, negative = inhibition” value is 0.884%.

`NS(=O)(=O)c1cc2c(cc1Cl)NC=NS2(=O)=O`: the “activity change, negative = inhibition” value is 7.75%.

For the compound `CCCN(CCC)CCc1cccc2c1CC(=O)N2`, the “activity change, negative = inhibition” value is 23.4%.

As for `NC12CC3CC(CC(C3)C1)C2`, the “activity change, negative = inhibition” value was 34.3%.

Consider `O=C1NC(=O)C(c2ccccc2)(c2ccccc2)N1`, for which the “activity change, negative = inhibition” value is 4.52%.

For the compound `COc1ccc([C@@H]2Sc3ccccc3N(CCN(C)C)C(=O)[C@@H]2OC(C)=O)cc1`, the Potency is 1.41 µM (active).
